A short description of assay [1]: compounds binding Alexa647 anti-His antibody – biochemical, small-molecule microarray, 635 nm fluorescence, artefact control for SMM control protein annotation, primary screen (AID 1128).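 Also: score merges feature fluorescence with signal-to-noise for each printed compound spot.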 Particulars: higher = more signal.
Assay [2] relates to Human papillomavirus type 1a E7 protein (residues 1-88). The assay can be described thus: HPV1a E7 small-molecule binders, primary screen, biochemical, small-molecule microarray, residues 1-88, 635 nm (AID 1129). Conditions: small-molecule microarray binding, fluorescence 635 nm; higher = more signal.
The target of assay [3] is Focal adhesion kinase 1 (Homo sapiens) (UniProt Q05397). The assay is described as follows: PTK2 protein binding on printed compound slides – biochemical, small-molecule microarray, 635/667 nm fluorescence, BSA, DTT, primary screen (AID 1130).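 Also: composite of spot emission at 667 nm and signal to noise over triplicate slides.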 Particulars: 635 nm fluorescence, higher = more signal.
For assay [4], the system named is Fibrinogen (Alexa647-labelled). The assay is described as follows: Alexa647-fibrinogen binding to printed small molecules – biochemical, small-molecule microarray, 635/667 nm fluorescence, artefact control for SMM control-protein annotation, profiling panel (AID 1131).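 Also: z-score merges 667 nm fluorescence with per-spot signal-to-noise over triplicate slides.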 Conditions: fibrinogen-A647 binding fluorescence, higher = more signal.
Assay [5] has as its target Follistatin (Homo sapiens) (UniProt P19883). The assay is described as follows: FST protein binding to printed compounds – biochemical, small-molecule microarray, 635/667 nm fluorescence, primary screen (AID 1132). Conditions: 635 nm fluorescence, higher = more signal.
For assay [6], the target named is Fibroblast growth factor 2 (Homo sapiens) (UniProt P09038). The assay can be described thus: basic fibroblast growth factor binding to printed compounds – biochemical, small-molecule microarray, 635/667 nm fluorescence, primary screen (AID 1133). Conditions: FGF2, fluorescence 635/667, higher = more signal.
The nature of assay [7]: JC-1 mitochondrial potential readout, lung cancer cells – cell-based, A549, JC-1 fluorescence, basal, 24 h, 100 nL, profiling panel (AID 1138).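 Also: A549 lung adenocarcinoma cells under basal conditions with no added stimulus; test concentration not given here.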 Conditions: higher = more signal.
Assay [8] concerns Lefty1. The assay is described as follows: Lefty1 protein binding to printed compounds – biochemical, small-molecule microarray, 635/667 nm fluorescence, primary screen (AID 1139). Conditions: fluorescence 635/667, higher = more signal.
In assay [9] the test system is wheat germ agglutinin (Triticum aestivum), Alexa647-labelled. The assay is described as follows: Alexa647-WGA lectin binding to printed small molecules – biochemical, small-molecule microarray, 635/667 nm fluorescence, artefact control for SMM control-protein annotation, profiling panel (AID 1140).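 Also: score merges 667 nm feature emission with signal to noise over triplicate slides.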 Particulars: WGA-A647 binding, 635 nm fluorescence, higher = more signal.

Assay [10] deals with Luciferin 4-monooxygenase (Photinus pyralis) (UniProt P08659). The assay can be described thus: inhibition of purified Photinus pyralis luciferase – biochemical, luminescence, purified enzyme, 2006 set, primary screen (AID 1141).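 Also: cell-free assay with purified firefly luciferase at 100 ng per well in PBS; test concentration not given here.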 Particulars: purified firefly luciferase, SteadyGlo luminescence, 30 min; higher = more signal, called active from +8 up or from −8 down.

Molecules are shown by their SMILES. Activity calls are given as the source filed them.

Chain of Follistatin (Homo sapiens) (P19883 whole entry, looked up): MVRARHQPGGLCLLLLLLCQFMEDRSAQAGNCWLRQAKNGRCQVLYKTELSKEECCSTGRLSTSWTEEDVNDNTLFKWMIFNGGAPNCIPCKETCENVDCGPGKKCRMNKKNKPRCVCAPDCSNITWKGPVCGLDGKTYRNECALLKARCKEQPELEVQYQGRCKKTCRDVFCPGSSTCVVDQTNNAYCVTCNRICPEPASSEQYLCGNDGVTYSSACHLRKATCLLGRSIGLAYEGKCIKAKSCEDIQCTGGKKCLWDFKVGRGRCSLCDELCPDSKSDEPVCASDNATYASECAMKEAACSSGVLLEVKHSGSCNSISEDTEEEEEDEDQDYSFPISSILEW
Chain of Focal adhesion kinase 1 (Homo sapiens) (Q05397 whole entry, looked up): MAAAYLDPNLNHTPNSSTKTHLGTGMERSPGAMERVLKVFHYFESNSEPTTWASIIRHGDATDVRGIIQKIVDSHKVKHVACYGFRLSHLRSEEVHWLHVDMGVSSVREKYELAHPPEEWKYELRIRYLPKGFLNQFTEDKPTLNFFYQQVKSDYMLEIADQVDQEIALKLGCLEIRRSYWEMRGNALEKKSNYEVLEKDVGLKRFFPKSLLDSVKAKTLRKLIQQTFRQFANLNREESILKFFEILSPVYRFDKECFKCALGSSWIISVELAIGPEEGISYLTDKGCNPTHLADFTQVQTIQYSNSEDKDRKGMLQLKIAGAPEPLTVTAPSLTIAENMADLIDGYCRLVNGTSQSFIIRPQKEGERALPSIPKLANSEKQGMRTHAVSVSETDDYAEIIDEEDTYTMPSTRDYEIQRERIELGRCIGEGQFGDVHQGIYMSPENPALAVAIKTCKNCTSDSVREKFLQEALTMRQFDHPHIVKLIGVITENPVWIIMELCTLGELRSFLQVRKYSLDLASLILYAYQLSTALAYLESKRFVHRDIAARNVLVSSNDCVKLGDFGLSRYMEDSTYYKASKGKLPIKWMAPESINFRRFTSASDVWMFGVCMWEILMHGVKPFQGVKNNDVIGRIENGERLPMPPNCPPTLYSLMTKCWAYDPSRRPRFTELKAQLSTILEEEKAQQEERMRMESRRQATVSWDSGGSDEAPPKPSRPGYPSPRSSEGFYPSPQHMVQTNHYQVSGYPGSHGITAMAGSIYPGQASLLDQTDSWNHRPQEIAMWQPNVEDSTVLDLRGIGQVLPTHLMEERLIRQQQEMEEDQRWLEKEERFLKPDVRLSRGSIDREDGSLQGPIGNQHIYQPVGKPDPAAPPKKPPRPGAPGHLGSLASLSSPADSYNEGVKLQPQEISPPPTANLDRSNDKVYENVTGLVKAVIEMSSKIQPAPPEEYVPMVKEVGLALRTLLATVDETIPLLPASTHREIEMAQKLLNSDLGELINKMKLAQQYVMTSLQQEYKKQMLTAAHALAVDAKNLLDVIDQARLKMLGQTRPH
Chain of Luciferin 4-monooxygenase (Photinus pyralis) (P08659 whole entry, looked up): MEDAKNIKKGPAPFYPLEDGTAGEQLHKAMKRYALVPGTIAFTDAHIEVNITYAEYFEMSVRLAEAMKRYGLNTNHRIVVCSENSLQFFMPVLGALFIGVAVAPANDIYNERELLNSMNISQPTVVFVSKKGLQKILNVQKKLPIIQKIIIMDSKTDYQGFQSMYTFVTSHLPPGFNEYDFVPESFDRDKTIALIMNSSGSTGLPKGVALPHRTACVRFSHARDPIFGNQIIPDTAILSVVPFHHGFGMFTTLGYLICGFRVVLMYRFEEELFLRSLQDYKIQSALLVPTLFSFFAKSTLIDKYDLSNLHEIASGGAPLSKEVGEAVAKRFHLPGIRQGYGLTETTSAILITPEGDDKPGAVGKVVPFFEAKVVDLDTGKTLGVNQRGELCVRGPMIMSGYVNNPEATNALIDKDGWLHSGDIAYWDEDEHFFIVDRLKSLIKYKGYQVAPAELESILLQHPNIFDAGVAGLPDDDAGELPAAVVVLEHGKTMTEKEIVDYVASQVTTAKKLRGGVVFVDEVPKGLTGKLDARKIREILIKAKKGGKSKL
Chain of Fibroblast growth factor 2 (Homo sapiens) (P09038 whole entry, looked up): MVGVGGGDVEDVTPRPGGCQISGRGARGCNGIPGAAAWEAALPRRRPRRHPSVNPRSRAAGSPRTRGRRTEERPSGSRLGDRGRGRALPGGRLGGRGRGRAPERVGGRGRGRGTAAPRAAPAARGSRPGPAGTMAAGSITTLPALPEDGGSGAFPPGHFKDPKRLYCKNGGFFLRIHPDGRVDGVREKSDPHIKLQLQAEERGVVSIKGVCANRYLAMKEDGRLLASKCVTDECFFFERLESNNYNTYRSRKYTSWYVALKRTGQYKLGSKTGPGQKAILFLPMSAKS

In the case of `O=C1C=C[C@@H](O)[C@@H]2[C@@H]3C(=O)N(C4CCCCC4)C(=O)[C@@H]3CC[C@@H]12`, the composite z-score was 0.575 in assay [1]; 0.55 in assay [2]; 0.431 in assay [3]; 0.831 in [4]; 1.21 in assay [5]; 0.826 in assay [6]. Also, the composite z-score amounted to 0.629 in [8] and 0.0297 in assay [9]. In addition, the results for the z-score in [7] and in assay [10] were 1.09 and -0.611 (inactive), respectively.

On to `COC(=O)[C@H](C)NC(=O)CCC1CC(OC(=O)NCc2ccc3c(c2)OCO3)CC2(CCCC(COC(=O)NCCCN3CCCC3=O)O2)O1` (stereo not given in full), for which the composite z-score in assay [1] worked out at 0.23; in [2], 1.03; in [3], 0.174; in assay [4], 0.861; in assay [5], 0.602; in [6] it was 1.42. In addition, the composite z-score in assay [8] was determined as 0.777; in assay [9] it was 0.364. Also, the z-score in [7] was -0.224; in [10] it was 0.906 (inactive).

In the case of `CC(CCN1CCCCc2nc(C)c(C)cc21)=NO[C@@H](C)c1cc(-c2c(C)cc(C)cc2C)no1`, the composite z-score in assay [1] is -0.335; in assay [2], -0.384; in assay [3], 0.0796; in [4], -0.317; in assay [5], -0.673; in [6], -0.682. Besides, the composite z-score in assay [8] is -0.315; in assay [9], -0.547. Further, the z-score is 1.91 in assay [7] and -1.49 (inactive) in [10].

For the molecule `C#CCCCON=C1C[C@@H](O)[C@@H](O)[C@@H]2[C@@H]3C(=O)N(CC)C(=O)[C@@H]3CC[C@H]12`, the composite z-score in assay [1] is 1.93; in assay [2] it was 0.286; in assay [3], -0.442; in assay [4], 0.636; in [5], -0.473; in [6] it was -0.0374. Further, the composite z-score in assay [8] was 0.162; in assay [9] it was 1.07. Besides, the z-score in [7] was -0.27; in assay [10], 0.0384 (inactive).

Turning to `CC(C)=NOC(C)CN1CCCCc2nc(C)c(C)cc21` (stereo not given), the composite z-score in assay [1] was 0.734; in assay [2], -0.368; in assay [3], -0.368; in assay [4] it was 0.755; in [5], 0.886; in [6], 0.234. The composite z-score in assay [8] was 0.603; in assay [9], -0.0583. Further, the z-score is 0.23 in assay [7] and -0.327 (inactive) in assay [10].

Take `CON=C1c2cc(OC)ccc2O[C@H](c2cccc(OC)c2)[C@H]1O`: the composite z-score in assay [1] worked out at 0.293; in assay [2], 0.416; in assay [3], 0.197; in [4] it was 0.273; in assay [5] it was 0.587; in assay [6] it was 0.675. The composite z-score in [8] amounted to 0.6; in assay [9] it was 0.208. The results for the z-score in assay [7] and in assay [10] were 0.314 and -2.9 (inactive), respectively.

Consider `CCN1C(=O)[C@H]2[C@H]3[C@H](O)[C@H](O)CC(=NO[C@@H]4O[C@H](CO)[C@@H](O)[C@H](O)[C@H]4O)[C@H]3CC[C@H]2C1=O`, for which the composite z-score in [1] was 0.0595; in [2] it was 0.512; in assay [3], 0.026; in assay [4], 0.16; in assay [5] it was 0.442; in assay [6], 0.922. Further, the composite z-score in assay [8] came out at 0.467; in assay [9], 0.0622. Besides, the z-score in assay [7] was -0.8; in [10], 0.217 (inactive).

Consider `CCOC(=O)[C@H](Cc1ccccc1)NC(=O)CCC1CC(OC(=O)NCc2cccc3ccccc23)CC2(CCCC(COC(=O)NCc3ccc4c(c3)OCO4)O2)O1` (stereo not given in full), for which the composite z-score in assay [1] was determined as 0.209; in assay [2] it was 0.397; in assay [3], 0.338; in [4], 0.508; in assay [5], 0.222; in [6] it was 0.982. The composite z-score in [8] is 0.659; in [9], -0.074. Besides, the z-score in assay [7] was 0.4; in assay [10], -0.323 (inactive).

As for `CCCNC(=O)OC[C@H]1O[C@H](CCON=C2C[C@@H](O)[C@@H](O)[C@@H]3[C@@H]4C(=O)N(CC)C(=O)[C@@H]4CC[C@@H]23)C=C[C@@H]1Oc1ccc(OC)cc1`, the composite z-score in [1] was 1.44; in assay [2], 0.94; in [3], 0.158; in assay [4], 0.946; in [5], 1.14; in assay [6], 0.622. For the same molecule, the composite z-score in assay [8] turned out to be 1.3; in [9], 0.697. The z-score in assay [7] is -0.517; in assay [10] it was 0.321 (inactive).

Take `COc1ccc(O[C@H]2C=C[C@@H](C#Cc3ccccc3)O[C@@H]2CO)cc1`: the composite z-score is -0.0687 in [1]; 0.071 in assay [2]; 0.0306 in assay [3]; 0.744 in assay [4]; 0.365 in [5]; 0.0738 in assay [6]. Further, the composite z-score in [8] was 0.71; in assay [9], 0.48. The z-score in assay [7] was 0.511; in assay [10], -1.67 (inactive).

In the case of `CC1(C)O[C@H]2OC([C@H](O)CON3C(=O)c4ccccc4C3=O)[C@H](O)[C@H]2O1` (stereo not given in full), the composite z-score in [1] was 0.547; in [2], -0.103; in assay [3], 0.433; in assay [4] it was 0.12; in [5], 0.0275; in [6], 0.495. For the same molecule, the composite z-score in assay [8] was 0.291; in assay [9] it was 0.561. Moreover, the z-score in [7] was -0.487; in [10], -0.317 (inactive).

For `COc1cccc([C@H]2Oc3ccc(OC)cc3C(=NO[C@@H](C)c3cc(-c4c(C)cc(C)cc4C)no3)[C@@H]2O)c1`, the composite z-score in [1] is -0.314; in assay [2], -0.358; in assay [3], -0.364; in [4] it was -1.51; in assay [5], -2.57; in [6], -2.11. For the same molecule, the composite z-score is -2.4 in assay [8] and -0.52 in [9]. Moreover, the z-score was 0.611 in assay [7] and 0.995 (inactive) in assay [10].

With `COc1ccc2c(c1)O[C@@H](c1cccc(C(F)(F)F)c1)[C@H](O)C2=O`, the composite z-score came to 0.0408 in [1]; 0.584 in [2]; 0.0103 in assay [3]; 0.289 in assay [4]; 0.282 in assay [5]; 0.656 in [6]. For the same molecule, the values for the composite z-score in assay [8] and in [9] were 0.309 and 0.408, respectively. The z-score in [7] is 0.903; in [10], 0.335 (inactive).

Regarding `C[C@H]1CC[C@@H](C(=O)O)N[C@@H]1c1cccc(N2CCCC2=O)c1`, the composite z-score was -0.0817 in assay [1]; 0.675 in assay [2]; -0.0555 in assay [3]; 0.25 in assay [4]; 0.412 in [5]; 0.229 in assay [6]. Also, the values for the composite z-score in assay [8] and in [9] were 0.132 and -0.368, respectively. Further, the z-score in assay [7] is 1.21; in assay [10], -1.21 (inactive).

Take `C=CCOCC1CN2[C@@H](CC[C@@H](C)[C@@H]2c2ccc(Br)cc2)C(=O)O1` (stereo not given in full): the composite z-score in assay [1] is 0.24; in assay [2], -0.695; in assay [3] it was -0.262; in [4], -0.5; in assay [5], 0.119; in [6], 0.166. Besides, the figures for the composite z-score in [8] and in assay [9] were 0.262 and -0.16, respectively. For the same molecule, the z-score is 1.88 in [7] and -0.764 (inactive) in assay [10].

Turning to `COCC#Cc1ccc([C@@H]2N[C@H](C(=O)O)CC[C@H]2C)cc1`, the composite z-score is -1.01 in assay [1]; 0.307 in [2]; 0.547 in assay [3]; -0.426 in assay [4]; 0.273 in [5]; -0.0471 in assay [6]. Moreover, the values for the composite z-score in [8] and in assay [9] were 0.0859 and -0.389, respectively. In addition, the values for the z-score in [7] and in assay [10] were 2.23 and -1.77 (inactive), respectively.

These data come from PubChem BioAssay.
